The source of these data is PubChem BioAssay (EPA / NIEHS).

Assay [1] in a line: Tanguay_ZF_120hpf_AXIS_legacy: (Legacy) Oregon State University Tanguay Lab 120 Hour Post-fertilization zebrafish Assay for Body Axis Malformation (AID 2283635). The gist of the method:
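Embryos: 5D wild-type, pronase-dechorionated 4 hpf; static exposure 6–120 hpf, 28C, sealed, dark, 1 embryo/well, 0.64% DMSO. 120 hpf axis malformation scored present/absent; dead embryos excluded. Analysed as gain of signal vs DMSO.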

Assay [2] can be described thus: Tanguay_ZF_120hpf_EYE_legacy: (Legacy) Oregon State University Tanguay Lab 120 Hour Post-fertilization zebrafish Assay for Eye Malformation (AID 2283636).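 Note: binary presence or absence of eye malformation scored by brightfield in 120 hpf larvae.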 The method, boiled down: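 Dechorionated Tropical 5D zebrafish embryos, one per well from 6 hpf, static exposure to 120 hpf at 28C, 0.64% DMSO. Eye malformation scored present/absent by brightfield; dead embryos not scored.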

Assay [3] in a line: Tanguay_ZF_120hpf_SNOU_legacy: (Legacy) Oregon State University Tanguay Lab 120 Hour Post-fertilization zebrafish Assay for Snout Malformation (AID 2283637). The method, boiled down:
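Dechorionated tropical 5D wild-type zebrafish embryos exposed statically from 6 to 120 hpf at 28C, one per well, in 0.64% DMSO. Snout malformation scored as present/absent by brightfield at 120 hpf; dead embryos not scored.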

Assay [4] can be described thus: Tanguay_ZF_120hpf_OTIC_legacy: (Legacy) Oregon State University Tanguay Lab 120 Hour Post-fertilization zebrafish Assay for Otic Vesicle Malformation (AID 2283639). The method, boiled down:
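Tropical 5D wild-type zebrafish embryos were exposed statically in sealed, foil-covered plates at 28C until 120 hpf, with 0.64% (vol/vol) DMSO final. Otic vesicle malformation was scored present/absent by brightfield microscopy, with DMSO as baseline.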

Assay [5] in a line: Tanguay_ZF_120hpf_PE_legacy: (Legacy) Oregon State University Tanguay Lab 120 Hour Post-fertilization zebrafish Assay for Pericardial Edema (AID 2283640). The method, boiled down: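 Static waterborne exposure, 5D wild-type embryos, 28C, to 120 hpf; final DMSO 0.64% (vol/vol). Binary PE call at 120 hpf by brightfield; fitted upward vs DMSO baseline. 5uM trimethyltin chloride as positive control.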

The nature of assay [6]: Tanguay_ZF_120hpf_BRAI_legacy: (Legacy) Oregon State University Tanguay Lab 120 Hour Post-fertilization zebrafish Assay for Brain Malformation (AID 2283641). The gist of the method: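 Read-out: binary brain morphology call at 120 hpf (brightfield), fitted in gain-of-signal direction vs DMSO. Wild-type Tropical 5D embryos, static exposure, 28C, 0.64% DMSO final; 5uM trimethyltin chloride as positive control.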

A short description of assay [7]: Tanguay_ZF_120hpf_SOMI_legacy: (Legacy) Oregon State University Tanguay Lab 120 Hour Post-fertilization zebrafish Assay for Somite Malformation (AID 2283647). The method, boiled down:
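Binary brightfield scoring of somite defects at 120 hpf in 5D wild-type larvae; one dechorionated embryo per well, static exposure from 6 hpf, 28C, sealed and dark. Final DMSO 0.64%; trimethyltin chloride 5uM positive control.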

A short description of assay [8]: Tanguay_ZF_120hpf_PFIN_legacy: (Legacy) Oregon State University Tanguay Lab 120 Hour Post-fertilization zebrafish Assay for Pectoral Fin Malformation (AID 2283648).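 Note: each larva judged yes or no for fin defect by brightfield with dead larvae skipped.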 The gist of the method: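 Dechorionated Tropical 5D wild-type zebrafish embryos, one per well, statically exposed from 6 to 120 hpf at 28C with 0.64% DMSO final. Pectoral fin malformation scored present/absent by brightfield at 120 hpf; not scored in dead embryos.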

The nature of assay [9]: Tanguay_ZF_120hpf_CFIN_legacy: (Legacy) Oregon State University Tanguay Lab 120 Hour Post-fertilization zebrafish Assay for Caudal Fin Malformation (AID 2283649). The gist of the method: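 Dechorionated 5D wild-type zebrafish, static exposure 6–120 hpf, 28C, sealed and dark, 0.64% v/v DMSO final. Binary fin-malformation call at 120 hpf, brightfield; gain of signal vs DMSO baseline.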

Assay [10] is described as follows: Tanguay_ZF_120hpf_PIG_legacy: (Legacy) Oregon State University Tanguay Lab 120 Hour Post-fertilization zebrafish Assay for Pigmentation Malformation (AID 2283650). The gist of the method: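 Dechorionated Tropical 5D wild-type embryos, one per well from 6 hpf, statically exposed at 28C in the dark until 120 hpf, 0.64% DMSO final. Pigmentation scored present/absent by brightfield microscopy; dead embryos not scored; fitted versus DMSO.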

Assay [11] can be described thus: Tanguay_ZF_120hpf_CIRC_legacy: (Legacy) Oregon State University Tanguay Lab 120 Hour Post-fertilization zebrafish Assay for Circulatory Malformation (AID 2283651). The gist of the method:
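Tropical 5D wild-type embryos, dechorionated with pronase at 4 hpf, were placed singly in wells at 6 hpf and exposed statically at 28C to 120 hpf (0.64% DMSO final). Circulatory malformation was scored present/absent by brightfield microscopy.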

Assay [12] in a line: Tanguay_ZF_120hpf_TRUN_legacy: (Legacy) Oregon State University Tanguay Lab 120 Hour Post-fertilization zebrafish Assay for Truncated Body (AID 2283655). The gist of the method: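 Whole-embryo zebrafish screen: dechorionated 5D embryos, static exposure 6–120 hpf, 28C, sealed foil-covered plates, 0.64% DMSO. Binary truncation call; gain of signal versus DMSO baseline.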
The nature of assay [13]: Tanguay_ZF_120hpf_NC_legacy: (Legacy) Oregon State University Tanguay Lab 120 Hour Post-fertilization zebrafish Assay for Notochord and Tail Malformation (AID 2283656). The gist of the method:
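Dechorionated 5D zebrafish, 1/well from 6 hpf; static exposure to 120 hpf, 28C, sealed, dark; final DMSO 0.64% v/v. NC scored binary (present/absent); dead embryos not scored. Fit vs DMSO baseline, gain direction.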

A short description of assay [14]: Tanguay_ZF_120hpf_SWIM_legacy: (Legacy) Oregon State University Tanguay Lab 120 Hour Post-fertilization zebrafish Assay for Swim Bladder Malformation (AID 2283654).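 Note: swim bladder malformation in each larva scored yes or no under brightfield.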 The method, boiled down: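 Dechorionated wild-type Tropical 5D zebrafish embryos, one per well from 6 hpf, were statically exposed at 28C until 120 hpf in 0.64% DMSO. Swim bladder malformation scored as present/absent by brightfield microscopy; not scored in dead larvae.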

A short description of assay [15]: CCTE_Simmons_CellTiterGLO_HEK293T: Viability Assessment in CCTE's Assays for Thyroperoxidase (TPO) Inhibition, Simmons Lab (AID 2283665).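 For AC50: cells exposed to compound for 24 h before readout; actives reduce ATP signal below DMSO vehicle meaning cytotoxicity.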 The gist of the method:
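HEK293T cells in DMEM with 1% FBS were dosed with 8 concentrations (5 nM–87.5 uM final, 0.5% DMSO) for 24 hr at 37C; ATP content was read by CellTiter-Glo luminescence, loss-of-signal versus DMSO, three biological replicates.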

Assay [16] can be described thus: Tanguay_ZF_120hpf_JAW_legacy: (Legacy) Oregon State University Tanguay Lab 120 Hour Post-fertilization zebrafish Assay for Jaw Malformation (AID 2283638). The method, boiled down: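 Binary jaw-malformation calls at 120 hpf by brightfield imaging; DMSO (0.64% v/v) = baseline. Embryos: 5D wild-type, pronase-dechorionated, one per well from 6 hpf, static exposure, 28C, sealed, dark.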

Inconclusive results are not listed. The source made the active and inactive calls. Rule for the calls: active = hit-call score of the fitted dose curve at least 0.9, where 1 is the maximum; inconclusive = response in the unintended direction; inactive = score below 0.9.

Take `CC(=O)OC[C@H]1O[C@@](COC(C)=O)(O[C@H]2O[C@H](COC(C)=O)[C@@H](OC(C)=O)[C@H](OC(C)=O)[C@H]2OC(C)=O)[C@@H](OC(C)=O)[C@@H]1OC(C)=O`: the compound was called inactive in [1], in assay [2], in assay [3], in [4], in [5] and in assay [6]. In addition, the compound was called inactive in assay [7], in [8], in assay [9], in [10], in assay [11] and in assay [12]. The compound was called inactive in assay [13].
Consider `Clc1nc(Cl)c(Cl)c(Cl)c1Cl`, for which the compound was called inactive in assay [1], in assay [2], in assay [3], in [4], in assay [6] and in assay [7]. In addition, the compound was called inactive in [8], in assay [9], in [10], in assay [11], in [14] and in [13].
For `CCNc1ccccc1`, the outcome in assay [1], in [2], in assay [3], in [4], in assay [6] and in assay [7] was inactive. The compound was called inactive in [8], in assay [9], in assay [10], in assay [11], in assay [14] and in assay [13]. Also, in assay [15], the compound was classed as inactive.
For `O=C(OC[C@H]1O[C@@H](OC(=O)c2cc(O)c(O)c(OC(=O)c3cc(O)c(O)c(O)c3)c2)[C@H](OC(=O)c2cc(O)c(O)c(OC(=O)c3cc(O)c(O)c(O)c3)c2)[C@@H](OC(=O)c2cc(O)c(O)c(OC(=O)c3cc(O)c(O)c(O)c3)c2)[C@@H]1OC(=O)c1cc(O)c(O)c(OC(=O)c2cc(O)c(O)c(O)c2)c1)c1cc(O)c(O)c(OC(=O)c2cc(O)c(O)c(O)c2)c1`, the outcome in assay [1], in [2], in assay [3], in assay [4], in assay [5] and in assay [6] was inactive. The compound was called inactive in [7], in assay [8], in [9], in assay [10], in assay [11] and in assay [14]. For the same compound, the compound was classed as inactive in assay [12] and in [13]. For the same compound, in assay [15], the AC50 (in general, the midpoint of the concentration-response curve, whichever way the signal moves) is 1.41 µM (active).
Regarding `CC[C@H](C)C(=O)O[C@H]1C[C@@H](C)C=C2C=C[C@H](C)[C@H](CC[C@@H]3C[C@@H](O)CC(=O)O3)[C@H]21`, the result in assay [1], in assay [2], in assay [3], in [4], in [5] and in assay [7] was inactive. The result in assay [8], in assay [9], in [10], in [11], in assay [14] and in [13] was inactive. The call in assay [15] was inactive.
Consider `CC(=O)OCCC(C)C`, for which the call in [1], in assay [2], in [3], in assay [4], in assay [6] and in [9] was inactive. Besides, the compound was called inactive in assay [14] and in [13].
On to `COCCOCCOCCOC`, for which the result in assay [2], in assay [3], in assay [16], in [5], in [6] and in [8] was inactive. The compound was called inactive in assay [9], in [10], in [14], in assay [12] and in assay [13].
Regarding `O=C(O)CCN(C1(C(=O)NO)CCCC1)S(=O)(=O)c1ccc(Oc2ccc(F)cc2)cc1`, the compound was classed as inactive in assay [2], in assay [3], in assay [16], in assay [6], in [7] and in [8]. Also, the call in assay [9], in [11], in [14], in [13] and in assay [15] was inactive.
Turning to `CCCCCCCCO`, the compound was classed as inactive in assay [2], in assay [3], in [16], in assay [6], in [7] and in assay [8]. Moreover, the call in [9], in assay [10], in assay [14] and in assay [12] was inactive.
For `CC(C)=CCC/C(C)=C\CO`, the outcome in assay [2], in assay [16], in assay [4], in assay [5], in assay [6] and in [8] was inactive. In addition, the compound was called inactive in assay [9], in [10], in assay [11], in [13] and in [15].
